Laboratory results from PubChem BioAssay (NCATS).
Where “and” joins values, the source holds several entries; their conditions need not be identical. Identical values can stand only once. Results filed as inconclusive are left out. Calls of active or inactive are those of the source. Calls follow the shape of the dose curve; as a rule, active = well fitted cell-killing curve with a large enough effect; inconclusive = small, poorly fitted or top-dose-only effect, or effect the other way; inactive = flat fitted curve, though single readings scatter.

Assay: qHTS assay for cell viability of HEK293 cells (AID 743288); also: nearly all actives have a fitted effect of over 50% in size
Conditions: ATP luminescence (CellTiter-Glo), 18 h; max response: stronger effect = lower value
Excerpt: National Center for Advancing Translational Sciences [NCATS]
NIH Chemical Genomics Center [NCGC]
U.S. Environmental Protection Agency [EPA]
National Institutes of Environmental Health Sciences [NIEHS]
National Toxicology Program [NTP]
U.S. Food and Drug Administration [FDA]
The CellTiter-Glo Luminescent Cell Viability Assay (Promega, Madison, WI) is a homogeneous method to determine the number of viable cells in culture based on quantitation of the ATP present, which signals the presence of metabolically active cells. This cell viability assay was used to screen environmental chemicals in the Hek293 cell line.
Tox21 Assay Protocol Summary:
Cell viability after compound treatment was measured using a luciferase-coupled ATP quantitation assay (CellTiter-Glo viability assay, Promega, Madison, WI) in parental HEK293 cells. Total intracellular ATP content corresponds to the number of metabolically competent cells after compound treatment. The cells were dispensed at 2,000 cells/5 uL/well in 1,536-well white/solid bottom assay plates using a Flying Reagent Dispenser (Aurora Discovery, San Diego, CA). The cells were incubated a minimum of 5 h at 37 C, followed by the addition of 23 nL of compounds dissolved in DMSO, positive controls or DMSO only using a pintool work station (Kalypsys, San Diego, CA). The assay plates were incubated for 18 h at 37 C, followed by the addition of 5 uL/well of CellTiter-Glo reagent. After 30 min incubation at room temperature, the luminescence intensity of the plates was measured using a ViewLux plate reader (PerkinElmer, Shelton, CT).
% is scaled to controls: 0 for no effect and ±100 for the full control effect; potency is read from the fitted curve at half-maximal effect.

Compound | max response | Potency
O=C1CCC(N2C(=O)c3ccccc3C2=O)C(=O)N1 (stereo not drawn) | -7.06% (inactive) | –
C[C@]12CCC(=O)C=C1CC[C@@H]1[C@@H]2[C@@H](O)C[C@@]2(C)[C@H]1CC[C@]2(O)C(=O)CO | -17.5% (inactive) | –
O=NN(CCCl)C(=O)NCCCl | -8.57% (inactive) | –
CNC[C@H](O)c1cccc(O)c1 | -12.3% (inactive) | –
NS(=O)(=O)c1cc2c(cc1Cl)NC=NS2(=O)=O | -1.12% (inactive) | –
O=c1[nH]cnc2[nH]ncc12 | 10.5% (inactive) | –
NC(N)=NC(=O)c1nc(Cl)c(N)nc1N | -10.2% (inactive) | –
COc1ccc2nc(S(=O)Cc3ncc(C)c(OC)c3C)[nH]c2c1 (stereo not drawn) | -16.7% (inactive) | –
Cc1ccccc1C(OCCN(C)C)c1ccccc1 (stereo not drawn) | -14.1% (inactive) | –
Cc1c(C)c2c(c(C)c1O)CCC(C)(COc1ccc(CC3SC(=O)NC3=O)cc1)O2 (stereo not drawn) | -10.3% (inactive) | –
NC(=O)c1cnccn1 | 4.61% (inactive) and 0.671% (inactive) | –
CC(=O)Oc1ccccc1C(=O)O | -2.25% (inactive) and -4.16% (inactive) and -2.23% (inactive) | –
CC(C)(Sc1ccc(CCN(CCCCC2CCCCC2)C(=O)NC2CCCCC2)cc1)C(=O)O | -6.91% (inactive) | –
NC[C@H](O)c1ccc(O)c(O)c1 | -4.13% (inactive) | –
Cn1cnc([N+](=O)[O-])c1Sc1ncnc2nc[nH]c12 | – | 4.47 µM (active) and 5.01 µM (active)
Cc1[nH]c(=O)c(C#N)cc1-c1ccncc1 | 7.32% (inactive) | –
CCCC(CCC)C(=O)O | 3.06% (inactive) and -3.28% (inactive) and -9.08% (inactive) | –
Cc1cc2c(C(C)C)c(O)c(O)c(C=O)c2c(O)c1-c1c(C)cc2c(C(C)C)c(O)c(O)c(C=O)c2c1O | – | 35.5 µM (active)
